Source: PubChem BioAssay (Tox21)
“And” between values parts separate entries of the source, which are not always exact repeats. Identical values can stand only once. Results filed as inconclusive are left out. A structure can be active in one record and inactive in another. The source made the active and inactive calls. Unless noted, calls follow the shape of the dose curve; as a rule, active = well fitted curve in the direction sought with a large enough effect in the repeat runs; inconclusive = weak or mixed curves; inactive = no such curve, though single readings can be large; an effect the other way counts as inactive or inconclusive.

Assays:
[1] = biological target: Acetylcholinesterase (Homo sapiens) (UniProt P22303); experiment: Acetylcholinesterase (AChE) small molecule antagonists: enzyme-based qHTS assay with human liver microsomes (AID 1347399; calls by dose curve; also: nearly all actives have a fitted effect of over 60% in size); settings: Potency: qHTS inhibition
Acetylcholinesterase (Homo sapiens), sequence (P22303 whole entry, looked up): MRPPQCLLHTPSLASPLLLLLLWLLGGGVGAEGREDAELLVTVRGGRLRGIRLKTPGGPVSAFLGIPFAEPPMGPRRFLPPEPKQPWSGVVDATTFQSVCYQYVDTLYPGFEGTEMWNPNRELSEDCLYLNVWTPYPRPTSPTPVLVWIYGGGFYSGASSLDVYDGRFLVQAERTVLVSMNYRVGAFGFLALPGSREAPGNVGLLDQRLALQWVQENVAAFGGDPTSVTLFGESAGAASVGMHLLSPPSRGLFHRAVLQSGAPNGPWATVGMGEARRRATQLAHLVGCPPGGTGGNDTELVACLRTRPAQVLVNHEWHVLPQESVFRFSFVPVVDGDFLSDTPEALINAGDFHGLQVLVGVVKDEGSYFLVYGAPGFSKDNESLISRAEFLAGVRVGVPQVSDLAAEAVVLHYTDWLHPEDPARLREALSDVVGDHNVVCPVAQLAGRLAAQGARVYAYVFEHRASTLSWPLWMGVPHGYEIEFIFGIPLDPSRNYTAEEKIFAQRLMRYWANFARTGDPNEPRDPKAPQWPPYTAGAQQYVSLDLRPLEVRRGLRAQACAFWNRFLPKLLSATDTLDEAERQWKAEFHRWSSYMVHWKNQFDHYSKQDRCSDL
Procedure, shortened: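 Recombinant human AChE (50 mU/mL in the enzyme mix) and human liver microsomes (0.25 mg/mL final) were preincubated with compound and NADPH (0.25 mg/mL final) for 30 min at 37 C. Acetylthiocholine/DTNB was then added; thiocholine was read colorimetrically after 10 min at room temperature.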

[2] = biological target: Cytochrome P450 2D6 (Homo sapiens) (UniProt P10635); experiment: Cytochrome P450 Family 2 Subfamily D Member 6 (CYP2D6) small molecule antagonists: luciferase reporter qHTS assay (AID 1671196); also: nearly all actives have a fitted effect of over 50% in size; also: potency is read from the fitted curve at half-maximal effect; as to activity change, negative = inhibition: series mostly up to about 120 µM
Cytochrome P450 2D6 (Homo sapiens), sequence (P10635 whole entry, looked up): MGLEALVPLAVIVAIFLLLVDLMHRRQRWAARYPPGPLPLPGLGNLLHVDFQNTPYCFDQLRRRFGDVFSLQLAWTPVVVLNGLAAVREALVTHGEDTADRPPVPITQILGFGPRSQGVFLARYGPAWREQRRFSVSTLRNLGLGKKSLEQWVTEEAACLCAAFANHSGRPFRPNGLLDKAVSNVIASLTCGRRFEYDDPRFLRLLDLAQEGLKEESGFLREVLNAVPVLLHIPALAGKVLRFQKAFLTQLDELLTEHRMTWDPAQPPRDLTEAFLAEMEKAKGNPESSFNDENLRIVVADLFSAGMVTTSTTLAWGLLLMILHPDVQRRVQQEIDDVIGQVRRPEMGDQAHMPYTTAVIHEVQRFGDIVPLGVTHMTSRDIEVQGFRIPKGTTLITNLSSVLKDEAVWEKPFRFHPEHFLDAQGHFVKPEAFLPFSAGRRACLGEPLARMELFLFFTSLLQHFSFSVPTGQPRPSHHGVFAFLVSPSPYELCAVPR
Procedure, shortened: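 CYP2D6 enzyme–substrate mix was held with compound for 10 min at room temperature, then NADPH regeneration solution was added and the reaction ran 1 h at room temperature. Luciferin product was detected by luminescence after 20 min with detection reagent.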

[3] = biological target: Cytochrome P450 2C19 (Homo sapiens) (UniProt P33261); experiment: Cytochrome P450 Family 2 Subfamily C Member 19 (CYP2C19) small molecule antagonists: luciferase reporter qHTS assay (AID 1671197); also: nearly all actives have a fitted effect of over 65% in size; also: potency is read from the fitted curve at half-maximal effect; as to activity change, negative = inhibition: series mostly up to about 120 µM
Cytochrome P450 2C19 (Homo sapiens), sequence (P33261 whole entry, looked up): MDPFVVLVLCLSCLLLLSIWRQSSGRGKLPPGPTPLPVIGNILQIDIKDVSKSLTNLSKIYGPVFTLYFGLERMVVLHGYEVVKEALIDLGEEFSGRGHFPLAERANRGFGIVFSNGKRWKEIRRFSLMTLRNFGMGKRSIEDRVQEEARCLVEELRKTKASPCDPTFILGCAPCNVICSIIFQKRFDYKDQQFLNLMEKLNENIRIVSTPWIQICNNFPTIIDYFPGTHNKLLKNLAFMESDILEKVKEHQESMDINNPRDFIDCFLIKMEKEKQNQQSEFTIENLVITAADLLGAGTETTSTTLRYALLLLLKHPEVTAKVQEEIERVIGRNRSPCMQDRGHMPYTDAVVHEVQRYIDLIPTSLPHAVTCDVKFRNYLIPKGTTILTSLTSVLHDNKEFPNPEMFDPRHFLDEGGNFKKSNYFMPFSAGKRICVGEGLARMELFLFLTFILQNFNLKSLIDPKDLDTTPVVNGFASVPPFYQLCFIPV
Procedure, shortened: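 First, compounds are pinned into enzyme-substrate mix and held 10 min at room temperature. Second, NADPH regeneration solution is added and plates incubate 1 h at 37C. Third, detection reagent is added and luminescence read after 20 min.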

[4] = biological target: Cytochrome P450 2C9 (Homo sapiens) (UniProt P11712); experiment: Cytochrome P450 Family 2 Subfamily C Member 9 (CYP2C9) small molecule antagonists: luciferase reporter qHTS assay (AID 1671198); also: nearly all actives have a fitted effect of over 50% in size; also: potency is read from the fitted curve at half-maximal effect; as to activity change, negative = inhibition: series mostly up to about 120 µM
Cytochrome P450 2C9 (Homo sapiens), sequence (P11712 whole entry, looked up): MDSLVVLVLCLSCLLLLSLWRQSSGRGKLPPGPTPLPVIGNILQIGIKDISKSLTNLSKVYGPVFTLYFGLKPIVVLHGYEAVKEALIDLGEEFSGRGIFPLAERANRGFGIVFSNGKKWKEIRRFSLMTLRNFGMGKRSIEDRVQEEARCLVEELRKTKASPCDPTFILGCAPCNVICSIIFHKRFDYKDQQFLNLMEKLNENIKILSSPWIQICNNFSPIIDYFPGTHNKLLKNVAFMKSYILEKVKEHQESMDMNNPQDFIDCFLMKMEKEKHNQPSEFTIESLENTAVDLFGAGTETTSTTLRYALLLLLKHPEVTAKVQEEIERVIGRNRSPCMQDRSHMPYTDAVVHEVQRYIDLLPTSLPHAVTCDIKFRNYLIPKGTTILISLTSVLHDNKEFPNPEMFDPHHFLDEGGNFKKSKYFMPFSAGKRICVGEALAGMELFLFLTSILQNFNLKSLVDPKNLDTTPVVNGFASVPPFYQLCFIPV
Procedure, shortened: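 P450-Glo proluciferin substrate with CYP2C9 enzyme; 10 min RT preincubation, then NADPH regeneration 1 h at 37C; luciferin detection reagent 20 min RT, luminescence in relative luminescence units.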

[5] = biological target: Cytochrome P450 1A2 (Homo sapiens) (UniProt P05177); experiment: Cytochrome P450 Family 1 Subfamily A Member 2 (CYP1A2) small molecule antagonists: luciferase reporter qHTS assay (AID 1671199); also: nearly all actives have a fitted effect of over 50% in size; also: potency is read from the fitted curve at half-maximal effect; as to activity change, negative = inhibition: series mostly up to about 120 µM
Cytochrome P450 1A2 (Homo sapiens), sequence (P05177 whole entry, looked up): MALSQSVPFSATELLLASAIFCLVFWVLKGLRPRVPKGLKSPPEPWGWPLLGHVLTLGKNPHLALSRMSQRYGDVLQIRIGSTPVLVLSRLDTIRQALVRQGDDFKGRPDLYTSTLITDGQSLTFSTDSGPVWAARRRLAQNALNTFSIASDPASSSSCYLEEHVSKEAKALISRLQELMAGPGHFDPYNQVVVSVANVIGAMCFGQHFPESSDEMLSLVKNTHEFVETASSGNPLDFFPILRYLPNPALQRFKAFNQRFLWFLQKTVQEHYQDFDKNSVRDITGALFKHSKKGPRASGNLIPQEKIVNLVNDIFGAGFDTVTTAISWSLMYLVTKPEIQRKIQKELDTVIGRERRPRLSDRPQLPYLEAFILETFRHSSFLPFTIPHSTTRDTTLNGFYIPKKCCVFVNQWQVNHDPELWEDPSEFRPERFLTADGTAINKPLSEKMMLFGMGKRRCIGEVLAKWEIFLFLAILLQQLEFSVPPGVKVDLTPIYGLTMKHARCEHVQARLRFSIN
Procedure, shortened: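 Human CYP1A2 activity measured with a P450-Glo proluciferin substrate; compounds in DMSO preincubated 10 min at room temperature with enzyme-substrate mix, then NADPH regeneration system added for 1 h. Luciferin detection reagent, 20 min, luminescence read.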

[6] = biological target: Cytochrome P450 3A4 (Homo sapiens) (UniProt P08684); experiment: Cytochrome P450 Family 3 Subfamily A Member 4 (CYP3A4) small molecule antagonists: luciferase reporter qHTS assay (AID 1671201); also: nearly all actives have a fitted effect of over 50% in size; also: potency is read from the fitted curve at half-maximal effect; as to activity change, negative = inhibition: series mostly up to about 120 µM
Cytochrome P450 3A4 (Homo sapiens), sequence (P08684 whole entry, looked up): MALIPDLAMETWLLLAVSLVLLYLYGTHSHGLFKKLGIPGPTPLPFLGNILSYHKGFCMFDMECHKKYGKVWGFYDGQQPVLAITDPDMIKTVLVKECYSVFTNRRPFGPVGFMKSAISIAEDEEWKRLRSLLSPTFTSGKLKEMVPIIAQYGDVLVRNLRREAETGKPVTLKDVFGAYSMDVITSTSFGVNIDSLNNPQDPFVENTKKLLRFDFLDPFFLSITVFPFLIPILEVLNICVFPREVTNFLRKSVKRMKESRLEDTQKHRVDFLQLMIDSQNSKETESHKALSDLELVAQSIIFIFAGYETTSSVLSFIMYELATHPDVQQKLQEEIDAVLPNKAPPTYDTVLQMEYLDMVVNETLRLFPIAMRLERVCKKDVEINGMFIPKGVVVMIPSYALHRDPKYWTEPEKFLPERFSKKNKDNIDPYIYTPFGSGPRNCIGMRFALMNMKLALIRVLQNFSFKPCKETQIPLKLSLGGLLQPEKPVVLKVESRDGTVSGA
Procedure, shortened: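 P450-Glo CYP3A4 luminescent assay: compounds preincubated 10 min at room temperature with enzyme and proluciferin substrate, NADPH regeneration added, 1 h room-temperature reaction, stopped with luciferin detection reagent; luminescence read after 20 min. Ketoconazole positive control.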

[7] = biological target: Voltage-gated inwardly rectifying potassium channel KCNH2 (Homo sapiens) (UniProt Q12809); experiment: Human Ether-a-go-go-Related Gene (hERG) channel small molecule antagonists: fluorescence cell-based qHTS assay (AID 1671200); also: nearly all actives have a fitted effect of over 50% in size; also: potency is read from the fitted curve at half-maximal effect;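 as to activity change, negative = inhibition: hERG-expressing U2OS cells given a thallium stimulus after FluxOR II dye loading; series mostly up to about 77 µM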
Voltage-gated inwardly rectifying potassium channel KCNH2 (Homo sapiens), sequence (Q12809 whole entry, looked up): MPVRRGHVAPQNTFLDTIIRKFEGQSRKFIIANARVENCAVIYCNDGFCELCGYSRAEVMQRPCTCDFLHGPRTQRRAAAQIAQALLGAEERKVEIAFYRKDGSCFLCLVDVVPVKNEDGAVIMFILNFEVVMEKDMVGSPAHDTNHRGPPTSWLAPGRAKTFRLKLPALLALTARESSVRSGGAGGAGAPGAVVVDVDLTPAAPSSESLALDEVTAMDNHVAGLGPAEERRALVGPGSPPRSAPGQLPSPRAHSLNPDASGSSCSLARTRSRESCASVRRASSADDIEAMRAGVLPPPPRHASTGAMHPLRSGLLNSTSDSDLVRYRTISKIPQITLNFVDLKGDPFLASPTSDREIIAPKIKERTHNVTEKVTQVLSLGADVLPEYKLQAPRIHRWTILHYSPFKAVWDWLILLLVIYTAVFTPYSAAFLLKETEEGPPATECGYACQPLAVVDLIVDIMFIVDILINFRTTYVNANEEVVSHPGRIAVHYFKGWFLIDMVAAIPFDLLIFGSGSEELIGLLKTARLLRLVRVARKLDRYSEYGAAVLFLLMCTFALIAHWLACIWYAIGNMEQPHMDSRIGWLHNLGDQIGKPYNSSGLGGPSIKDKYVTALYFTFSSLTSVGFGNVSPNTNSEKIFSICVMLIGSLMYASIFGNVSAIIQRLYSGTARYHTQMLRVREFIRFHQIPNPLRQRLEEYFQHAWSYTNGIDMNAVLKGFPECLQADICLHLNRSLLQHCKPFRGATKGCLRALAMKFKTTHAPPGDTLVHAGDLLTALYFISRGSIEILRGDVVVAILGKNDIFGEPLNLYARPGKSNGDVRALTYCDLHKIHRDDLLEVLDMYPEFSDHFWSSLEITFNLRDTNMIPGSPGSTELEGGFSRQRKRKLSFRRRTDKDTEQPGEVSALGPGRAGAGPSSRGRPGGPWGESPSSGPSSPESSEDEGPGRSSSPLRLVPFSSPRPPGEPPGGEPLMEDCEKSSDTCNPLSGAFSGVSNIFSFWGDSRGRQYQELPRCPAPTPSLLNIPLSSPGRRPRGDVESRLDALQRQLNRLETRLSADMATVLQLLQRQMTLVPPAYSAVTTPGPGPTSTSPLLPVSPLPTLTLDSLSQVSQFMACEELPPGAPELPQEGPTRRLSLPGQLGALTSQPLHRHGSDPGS
Procedure, shortened: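 hERG-U2OS cells plated overnight at 37 C, loaded with FluxOR II dye 1 h at RT in dark; after 10 min, thallium stimulus added. Fluorescence (480/540 nm) read kinetically for 2 min at 1 s intervals.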
% is scaled to controls: 0 for no effect and ±100 for the full control effect.

Brc1c(Br)c(Br)c(Oc2c(Br)c(Br)c(Br)c(Br)c2Br)c(Br)c1Br
inactive: activity change, negative = inhibition [1] -0.487% [at 23.6 µM] | activity change, negative = inhibition [2] 0.431% [at 23.6 µM] | activity change, negative = inhibition [3] 12.5% [at 23.6 µM] | activity change, negative = inhibition [4] -7.81% [at 23.6 µM] | activity change, negative = inhibition [5] -11% [at 23.6 µM] | activity change, negative = inhibition [6] 2.2% [at 23.6 µM]

CC(O)C#N (centres undefined)
inactive: Potency [1] | Potency [2] | Potency [3] | Potency [4] | Potency [5] | Potency [7] | Potency [6]

CC(C)C1CCC(Cc2ccc(Cl)cc2)C1(O)Cn1cncn1 (centres undefined)
active: Potency [2] 22.2 µM | Potency [3] 0.353 µM | Potency [4] 0.789 µM | Potency [5] 31.4 µM | Potency [7] 34.3 µM | Potency [6] 0.0498 µM
inactive: Potency [1]

O=C1C=CC(=O)c2ccccc21
active: Potency [2] 15.9 µM | Potency [3] 14.2 µM | Potency [4] 11.2 µM | Potency [5] 25.2 µM | Potency [7] 21.9 µM | Potency [6] 15.9 µM
inactive: Potency [1]

CCCCCCCCCC[N+](C)(C)CCCCCCCCCC
active: Potency [2] 1 µM | Potency [3] 35.6 µM | Potency [4] 39.9 µM | Potency [5] 39.9 µM | Potency [6] 56.4 µM
inactive: Potency [1]

[Cl][Sn]([c]1ccccc1)([c]1ccccc1)[c]1ccccc1
inactive: activity change, negative = inhibition [1] 0.0872% [at 23.6 µM] | activity change, negative = inhibition [5] -2.03% [at 23.6 µM]
active: Potency [2] 0.952 µM | Potency [3] 6.74 µM | Potency [4] 3.79 µM | Potency [7] 2.08 µM | Potency [6] 7.56 µM

O=C(O)C1C2CCC(O2)C1C(=O)O (centres undefined)
inactive: Potency [1] | Potency [2] | Potency [4] | Potency [5] | Potency [7] | Potency [6]
36 µM (active) and inactive: Potency [3]

Clc1ccc(-c2ccc(Cl)c(Cl)c2Cl)c(Cl)c1Cl
inactive: Potency [1] | Potency [2] | Potency [6]
active: Potency [3] 1.91 µM | Potency [4] 17 µM | Potency [5] 33.9 µM

CCCCCCCCCCCCCC[P+](CCCCCC)(CCCCCC)CCCCCC (tested in a mixture with another compound)
active: Potency [2] 1.26 µM | Potency [3] 20 µM | Potency [4] 22.5 µM | Potency [5] 22.5 µM | Potency [7] 0.692 µM | Potency [6] 5.03 µM
inactive: Potency [1]

Oc1c(Br)c(Br)c(Br)c(Br)c1Br
active: Potency [4] 35.8 µM | Potency [5] 56.8 µM
inactive: Potency [1] | Potency [2] | Potency [3] | Potency [7] | Potency [6]

CC(C)OS(C)(=O)=O
inactive: Potency [1] | Potency [3] | Potency [4] | Potency [7] | Potency [6]
active: Potency [2] 40.2 µM | Potency [5] 40.2 µM

C=COCCCl
inactive: Potency [1] | Potency [2] | Potency [3] | Potency [4] | Potency [5] | Potency [7] | Potency [6]

CNC(C)Cc1ccc2c(c1)OCO2 (centres undefined)
active: Potency [2] 0.491 µM
inactive: Potency [1] | Potency [3] | Potency [4] | Potency [5] | Potency [7] | Potency [6]

CCc1ccccc1C
inactive: Potency [1] | Potency [2] | Potency [3] | Potency [4] | Potency [5] | Potency [7] | Potency [6]

COc1ccc(N)cc1N
inactive: Potency [1]
active: Potency [2] 10.3 µM and 17.1 µM | Potency [3] 732 nM and 3.83 µM | Potency [4] 41.2 µM and 24.2 µM | Potency [5] 6.53 µM and 38.3 µM | Potency [6] 11.6 µM

CC(=O)O[C@H]1CC[C@@]2(C)C(=CC[C@@H]3[C@@H]2CC[C@]2(C)C(=O)CC[C@@H]32)C1
inactive: Potency [1] | Potency [2] | Potency [5] | Potency [6]
active: Potency [3] 31.7 µM | Potency [4] 31.7 µM | Potency [7] 49 µM

S=C=Nc1cccc2ccccc12
active: Potency [2] 14 µM | Potency [3] 2.8 µM | Potency [4] 4.98 µM | Potency [5] 8.85 µM | Potency [6] 3.14 µM
inactive: Potency [1] | Potency [7]

C[As+](C)(C)CC(=O)[O-]
inactive: Potency [1] | Potency [2] | Potency [3] | Potency [4] | Potency [5] | Potency [7] | Potency [6]

Clc1ccc(C(c2ccccc2Cl)C(Cl)(Cl)Cl)cc1 (centres undefined)
active: Potency [3] 637 nM and 234 nM | Potency [4] 22.6 µM and 10.4 µM
inactive: Potency [1] | Potency [2] | Potency [5] | Potency [6]

Fc1ccc(Oc2ccnc3cc(Cl)cc(Cl)c23)cc1
inactive: Potency [1]
active: Potency [2] 35.6 µM | Potency [3] 20 µM | Potency [4] 31.7 µM | Potency [5] 0.71 µM | Potency [7] 24.5 µM | Potency [6] 63.3 µM

Cc1ccc(CCl)cc1
inactive: Potency [1] | Potency [2] | Potency [3] | Potency [4] | Potency [5] | Potency [7] | Potency [6]

CC(c1ccc(O)cc1)c1ccc(O)cc1
37.4 µM (active) and inactive: Potency [5]
51.5 µM (active) and inactive: Potency [7]
active: Potency [4] 59.3 µM and 35.6 µM | Potency [6] 42 µM
33.4 µM (active) and inactive: Potency [2]
inactive: Potency [1]
21 µM (active) and inactive: Potency [3]
